Measured values from PubChem BioAssay.
Calls of active or inactive are those of the source. Unless noted, how the calls were made is not given here.

Assays:
[1] = compounds binding Alexa647 anti-His antibody – biochemical, small-molecule microarray, 635 nm fluorescence, artefact control for SMM control protein annotation, primary screen (AID 1128); details: higher = more signal;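 further: score merges feature fluorescence with signal-to-noise for each printed compound spot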
[2] = tested on: Human papillomavirus type 1a E7 protein (residues 1-88); test: HPV1a E7 small-molecule binders, primary screen, biochemical, small-molecule microarray, residues 1-88, 635 nm (AID 1129); details: small-molecule microarray binding, fluorescence 635 nm; higher = more signal
[3] = biological target: Focal adhesion kinase 1 (Homo sapiens) (UniProt Q05397); test: PTK2 protein binding on printed compound slides – biochemical, small-molecule microarray, 635/667 nm fluorescence, BSA, DTT, primary screen (AID 1130); details: 635 nm fluorescence, higher = more signal;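 further: composite of spot emission at 667 nm and signal to noise over triplicate slides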
[4] = tested on: Fibrinogen (Alexa647-labelled); test: Alexa647-fibrinogen binding to printed small molecules – biochemical, small-molecule microarray, 635/667 nm fluorescence, artefact control for SMM control-protein annotation, profiling panel (AID 1131); details: fibrinogen-A647 binding fluorescence, higher = more signal;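 further: z-score merges 667 nm fluorescence with per-spot signal-to-noise over triplicate slides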
[5] = biological target: Follistatin (Homo sapiens) (UniProt P19883); test: FST protein binding to printed compounds – biochemical, small-molecule microarray, 635/667 nm fluorescence, primary screen (AID 1132); details: 635 nm fluorescence, higher = more signal
[6] = biological target: Fibroblast growth factor 2 (Homo sapiens) (UniProt P09038); test: basic fibroblast growth factor binding to printed compounds – biochemical, small-molecule microarray, 635/667 nm fluorescence, primary screen (AID 1133); details: FGF2, fluorescence 635/667, higher = more signal
[7] = JC-1 mitochondrial potential readout, lung cancer cells – cell-based, A549, JC-1 fluorescence, basal, 24 h, 100 nL, profiling panel (AID 1138); details: higher = more signal;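 further: A549 lung adenocarcinoma cells under basal conditions with no added stimulus; test concentration not given here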
Lefty1 = Lefty1 protein binding to printed compounds – biochemical, small-molecule microarray, 635/667 nm fluorescence, primary screen (AID 1139); details: fluorescence 635/667, higher = more signal
[8] = tested on: wheat germ agglutinin (Triticum aestivum), Alexa647-labelled; test: Alexa647-WGA lectin binding to printed small molecules – biochemical, small-molecule microarray, 635/667 nm fluorescence, artefact control for SMM control-protein annotation, profiling panel (AID 1140); details: WGA-A647 binding, 635 nm fluorescence, higher = more signal;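 further: score merges 667 nm feature emission with signal to noise over triplicate slides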
[9] = biological target: Luciferin 4-monooxygenase (Photinus pyralis) (UniProt P08659); test: inhibition of purified Photinus pyralis luciferase – biochemical, luminescence, purified enzyme, 2006 set, primary screen (AID 1141); details: purified firefly luciferase, SteadyGlo luminescence, 30 min; higher = more signal, called active from +8 up or from −8 down;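 further: cell-free assay with purified firefly luciferase at 100 ng per well in PBS; test concentration not given here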
[10] = tested on: Wnt5a (protein binding on small-molecule microarray); test: small molecules binding Wnt5a protein – biophysical, small-molecule microarray, 635/667 nm fluorescence, primary screen (AID 1142); details: 635 nm fluorescence, higher = more signal;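 further: fluorescence read at 667 nm with signal to noise per printed feature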
[11] = ATP-based viability of Huh7 replicon cells – cell-based, CellTiter-Glo luminescence, basal, 48 h, cytotoxicity control for HCV replication inhibitor project, primary screen (AID 1143); details: higher = more signal, called active from +8 up or from −8 down;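 further: Huh7 hepatoma cells carrying a hepatitis C replication reporter with no stimulus; test concentration not given here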
[12] = Pseudomonas biofilm growth suppression – PAO1 strain, BacTiter-Glo luminescence, LB-PBS, primary screen (AID 1144); details: P. aeruginosa PAO1 biofilm, 12 h, higher = more signal
[13] = basal CRE-LacZ reporter activity in PC12 – cell-based, unstimulated, primary screen (AID 1145); details: no forskolin, luminescence, 4.5 h, higher = more signal, called active from +8 up or from −8 down
[14] = forskolin-driven CRE-LacZ activity in PC12 – cell-based, CRE-LacZ reporter, forskolin-stimulated, primary screen (AID 1146); details: luminescence, 4.5 h, higher = more signal, called active from +8 up or from −8 down;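 further: PC12 cells with 6xCRE LacZ reporter stimulated by forskolin 10 µM; beta-galactosidase reporter signal reflecting CREB driven transcription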
[15] = biological target: Streptavidin (Streptomyces avidinii) (UniProt P22629); test: compounds binding control protein streptavidin – biophysical, small-molecule microarray, 635/667 nm fluorescence, artefact control for SMM compound annotation, primary screen (AID 1147); details: higher = more signal;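 further: signal reflects streptavidin binding to arrayed compounds as a control protein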
[16] = probe aInhba binding on compound microarray – biochemical, small-molecule microarray, 635/667 nm fluorescence, primary screen (AID 1148); details: higher = more signal;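 further: score merges 667nm spot fluorescence with signal-to-noise for antibody binding to printed compounds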
Torsin-1A (Homo sapiens) [17] = biological target: Torsin-1A (Homo sapiens) (UniProt O14656); test: TOR1A wild-type binding on microarray – cell lysate, small-molecule microarray, lysate, 635/667 nm, primary screen (AID 1149); details: COS7 hTOR1A-WT lysate, 635 nm fluorescence, higher = more signal
Torsin-1A (Homo sapiens) [18] = biological target: Torsin-1A (Homo sapiens) (UniProt O14656); test: torsin A mutant lysate binding on microarrays – cell lysate, small-molecule microarray, COS7 lysate, 635/667 nm fluorescence, primary screen (AID 1150); details: COS7 hTOR1A mutant lysate, 635 nm fluorescence, higher = more signal;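 further: score pools 667 nm emission and signal to noise measuring lysate protein binding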
[19] = tested on: Sonic hedgehog protein (Shh); test: Sonic hedgehog microarray binding compounds – biochemical, small-molecule microarray, 635/667 nm fluorescence, primary screen (AID 1151); details: 635 nm fluorescence, higher = more signal;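 further: Shh protein binding to compounds spotted on small-molecule microarray slides; score combines spot fluorescence intensity with signal-to-noise across triplicate slides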

Sequence of Streptavidin (Streptomyces avidinii) (P22629 whole entry, looked up): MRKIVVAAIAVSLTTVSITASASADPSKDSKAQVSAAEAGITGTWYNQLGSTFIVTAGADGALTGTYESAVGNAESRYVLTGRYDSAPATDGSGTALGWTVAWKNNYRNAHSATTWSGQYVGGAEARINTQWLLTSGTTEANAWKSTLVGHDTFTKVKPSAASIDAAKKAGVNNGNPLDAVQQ
Sequence of Torsin-1A (Homo sapiens) (O14656 whole entry, looked up): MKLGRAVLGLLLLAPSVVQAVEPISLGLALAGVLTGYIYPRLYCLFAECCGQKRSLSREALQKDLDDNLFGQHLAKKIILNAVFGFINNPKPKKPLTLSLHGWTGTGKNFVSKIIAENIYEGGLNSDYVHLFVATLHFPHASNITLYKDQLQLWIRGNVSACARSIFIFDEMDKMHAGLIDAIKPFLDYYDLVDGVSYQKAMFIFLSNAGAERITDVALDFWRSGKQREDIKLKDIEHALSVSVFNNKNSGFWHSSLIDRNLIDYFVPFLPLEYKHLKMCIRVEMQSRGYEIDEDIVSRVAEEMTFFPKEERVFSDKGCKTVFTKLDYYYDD
Sequence of Fibroblast growth factor 2 (Homo sapiens) (P09038 whole entry, looked up): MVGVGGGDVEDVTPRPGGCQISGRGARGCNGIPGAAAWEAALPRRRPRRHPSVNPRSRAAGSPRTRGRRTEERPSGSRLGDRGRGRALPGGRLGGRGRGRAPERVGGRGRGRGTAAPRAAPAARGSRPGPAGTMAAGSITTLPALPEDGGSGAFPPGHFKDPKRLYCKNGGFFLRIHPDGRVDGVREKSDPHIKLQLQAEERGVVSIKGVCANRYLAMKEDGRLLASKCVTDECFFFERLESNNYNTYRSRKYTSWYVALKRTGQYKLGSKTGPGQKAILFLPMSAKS
Sequence of Luciferin 4-monooxygenase (Photinus pyralis) (P08659 whole entry, looked up): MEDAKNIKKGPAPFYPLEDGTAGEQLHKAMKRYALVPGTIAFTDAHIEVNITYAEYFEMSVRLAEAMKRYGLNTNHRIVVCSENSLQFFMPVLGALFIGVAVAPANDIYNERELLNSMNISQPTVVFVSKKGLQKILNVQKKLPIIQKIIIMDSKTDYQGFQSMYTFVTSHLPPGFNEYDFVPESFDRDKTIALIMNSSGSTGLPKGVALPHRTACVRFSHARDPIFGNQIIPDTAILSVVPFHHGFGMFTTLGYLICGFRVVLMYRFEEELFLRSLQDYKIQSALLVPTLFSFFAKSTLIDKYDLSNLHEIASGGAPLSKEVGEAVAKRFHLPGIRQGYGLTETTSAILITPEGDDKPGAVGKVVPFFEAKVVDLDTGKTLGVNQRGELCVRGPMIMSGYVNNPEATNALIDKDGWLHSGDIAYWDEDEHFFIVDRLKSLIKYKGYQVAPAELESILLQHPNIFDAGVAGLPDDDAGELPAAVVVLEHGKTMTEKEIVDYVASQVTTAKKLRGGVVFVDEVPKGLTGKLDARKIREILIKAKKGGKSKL
Sequence of Focal adhesion kinase 1 (Homo sapiens) (Q05397 whole entry, looked up): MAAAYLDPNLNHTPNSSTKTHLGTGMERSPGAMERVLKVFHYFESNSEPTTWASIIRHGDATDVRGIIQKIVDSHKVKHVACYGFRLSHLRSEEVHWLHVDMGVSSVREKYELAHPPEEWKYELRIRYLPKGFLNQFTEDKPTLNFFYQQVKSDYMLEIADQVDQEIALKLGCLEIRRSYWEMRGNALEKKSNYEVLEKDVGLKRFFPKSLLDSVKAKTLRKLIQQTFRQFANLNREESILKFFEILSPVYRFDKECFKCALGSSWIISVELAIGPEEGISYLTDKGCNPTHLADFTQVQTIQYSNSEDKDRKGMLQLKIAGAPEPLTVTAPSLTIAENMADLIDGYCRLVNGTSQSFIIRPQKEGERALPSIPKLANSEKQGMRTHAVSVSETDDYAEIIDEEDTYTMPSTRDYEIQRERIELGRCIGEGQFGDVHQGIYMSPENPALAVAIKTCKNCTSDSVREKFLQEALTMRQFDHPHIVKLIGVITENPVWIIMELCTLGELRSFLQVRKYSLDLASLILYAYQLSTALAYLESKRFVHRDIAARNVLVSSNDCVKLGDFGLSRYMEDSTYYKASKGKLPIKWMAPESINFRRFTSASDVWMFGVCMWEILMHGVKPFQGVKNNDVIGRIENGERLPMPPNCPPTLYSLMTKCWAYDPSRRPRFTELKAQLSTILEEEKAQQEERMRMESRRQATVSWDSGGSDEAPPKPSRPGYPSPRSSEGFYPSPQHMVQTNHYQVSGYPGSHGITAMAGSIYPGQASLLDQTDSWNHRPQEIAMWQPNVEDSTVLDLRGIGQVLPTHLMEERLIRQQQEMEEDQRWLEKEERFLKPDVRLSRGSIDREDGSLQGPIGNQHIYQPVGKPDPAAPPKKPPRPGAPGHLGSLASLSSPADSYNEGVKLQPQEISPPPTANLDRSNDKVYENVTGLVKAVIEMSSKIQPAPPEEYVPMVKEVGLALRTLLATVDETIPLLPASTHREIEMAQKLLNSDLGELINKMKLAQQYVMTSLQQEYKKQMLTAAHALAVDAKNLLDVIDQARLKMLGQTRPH
Sequence of Follistatin (Homo sapiens) (P19883 whole entry, looked up): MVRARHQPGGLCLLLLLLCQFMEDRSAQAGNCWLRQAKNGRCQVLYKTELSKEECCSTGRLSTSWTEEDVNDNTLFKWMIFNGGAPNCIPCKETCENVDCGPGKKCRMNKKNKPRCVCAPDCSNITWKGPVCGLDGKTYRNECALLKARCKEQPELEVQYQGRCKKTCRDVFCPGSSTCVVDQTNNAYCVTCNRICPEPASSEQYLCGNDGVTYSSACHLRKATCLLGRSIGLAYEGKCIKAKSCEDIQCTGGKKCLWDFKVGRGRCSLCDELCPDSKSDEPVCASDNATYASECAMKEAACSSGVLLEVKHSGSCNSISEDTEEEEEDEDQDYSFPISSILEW

| SMILES | composite z-score [1] | composite z-score [2] | composite z-score [3] | composite z-score [4] | composite z-score [5] | composite z-score [6] | z-score [7] | composite z-score (Lefty1) | composite z-score [8] | z-score [9] | composite z-score [10] | z-score [11] | z-score [12] | z-score [13] | z-score [14] | composite z-score [15] | composite z-score [16] | composite z-score (Torsin-1A (Homo sapiens) [17]) | composite z-score (Torsin-1A (Homo sapiens) [18]) | composite z-score [19] |
| --- | --- | --- | --- | --- | --- | --- | --- | --- | --- | --- | --- | --- | --- | --- | --- | --- | --- | --- | --- | --- |
| O=C1C[C@@](C(=O)NCCN2CCOCC2)(c2ccc([N+](=O)[O-])cc2)[C@@H](c2ccc(CO)cc2I)N1CC12CC3CC(CC(C3)C1)C2 | 1.37 | 1.24 | 0.656 | 0.954 | 1.19 | 1.22 | -0.826 | 1.08 | 0.981 | -1.51 (inactive) | 0.92 | -5.9 (inactive) | 1.22 (inactive) | -0.269 (inactive) | -0.435 (inactive) | 0.489 | 0.134 | 0.97 | 0.578 | 2.14 |
| CN(C)CCCCCCNC(=O)[C@H]1C[C@H]2C(=O)N[C@@H](CCCCN)C(=O)N2[C@H]1c1cccc(OCCO)c1 | 3.31 | 1.35 | 3.91 | 0.977 | 1.54 | 0.844 | 0.332 | 1.41 | 1.64 | -0.485 (inactive) | 1.73 | 0.0574 (inactive) | 0.949 (inactive) | 0.688 (inactive) | 0.691 (inactive) | 2.14 | 0.778 | 3.76 | 3.35 | 1.43 |
| C=C(C)[C@@H]1CC=C(C(O)C2C=CC3C(=O)N(c4ccccc4)C(=O)C3N2Nc2ccccc2)CC1 (stereo not given in full) | 0.858 | 1.24 | 0.0294 | 0.982 | 1.22 | 0.001 | -0.369 | 0.226 | 1.32 | -1.24 (inactive) | 0.371 | 0.0984 (inactive) | -1.65 (inactive) | 0.0569 (inactive) | -0.0811 (inactive) | 2.43 | 0.906 | 0.476 | 0.579 | 0.456 |
| C=CCNC(=O)[C@@H]1[C@H]2C(=O)O[C@H](c3ccccc3)[C@H](c3ccccc3)N2[C@H](c2ccccc2OCCO)[C@@]12C(=O)N(C(=O)OCCOC)c1ccccc12 | 0.439 | 1.2 | -0.0723 | 0.979 | 1.39 | 1.49 | 0.432 | 1.29 | 0.478 | -0.549 (inactive) | 0.562 | -4.46 (inactive) | 1.23 (inactive) | 0.204 (inactive) | -0.768 (inactive) | 0.209 | -0.0259 | 0.226 | 0.603 | 2.17 |
| CCOC(=O)C1=C[C@@H](C(C)(C)C)N(S(=O)(=O)c2ccc(C)cc2)[C@H]1c1ccc(F)cc1 | 0.416 | 1.21 | -0.225 | 0.939 | 1.05 | 0.553 | 3.65 | 0.96 | 0.723 | 1.53 (inactive) | 0.219 | -3.79 (inactive) | 0.673 (inactive) | 0.0423 (inactive) | 0.81 (inactive) | 1.1 | 0.255 | 0.159 | 0.575 | 0.584 |
| COc1cc2c(cc1OC)CN(C(=O)[C@H]1[C@@H]3C(=O)O[C@@H](c4ccccc4)[C@@H](c4ccccc4)N3[C@@H](c3ccc(O)cc3)[C@]13C(=O)Nc1ccc(C#CCCO)cc13)CC2 | 1.31 | 1.21 | 0.055 | 0.807 | 1.12 | 0.0827 | -0.824 | 0.0938 | 0.943 | 1.1 (inactive) | -0.0279 | -1.04 (inactive) | -0.827 (inactive) | 0.0653 (inactive) | -0.163 (inactive) | 0.491 | -0.0405 | 0.0143 | 0.618 | 0.0545 |
| Cc1nc2cc(Br)ccc2c(=O)o1 | 0.302 | 0.628 | 0.201 | 0.0814 | 0.657 | -0.0519 | 0.0359 | 0.328 | 0.536 | 1.16 (inactive) | 0.119 | -1.66 (inactive) | -1.06 (inactive) | -0.464 (inactive) | -1.27 (inactive) | 0.498 | 0.0319 | 0.842 | 0.642 | 0.113 |
| COC(=O)C(CC#Cc1ccc2c(c1)[C@]1(C(=O)N2)[C@H](C(=O)Nc2nc3ccccc3s2)[C@H]2C(=O)O[C@H](c3ccccc3)[C@H](c3ccccc3)N2[C@@H]1c1ccc(O)cc1)C(=O)OC | 0.274 | 1.24 | 0.936 | 0.947 | 1.2 | 0.973 | -2.25 | 0.963 | 1.01 | 0.416 (inactive) | 0.533 | -1 (inactive) | -0.672 (inactive) | 0.155 (inactive) | -0.669 (inactive) | 0.906 | 0.0487 | 0.71 | 0.964 | 0.967 |
| CN1C(=O)C2C=CC(C(O)C#Cc3ccccc3)N(N3CCCCC3)C2C1=O (stereo not given) | 2.14 | 0.392 | -0.381 | 0.933 | 0.718 | 0.756 | 0.534 | -0.418 | 1.3 | -1.69 (inactive) | 1.11 | 0.913 (inactive) | -0.686 (inactive) | 0.236 (inactive) | -0.516 (inactive) | 0.762 | 1.1 | 1.27 | 1.79 | 0.841 |
